PubChem BioAssay
“And” between values parts separate entries of the source, which are not always exact repeats. Equal entries are not always repeated. Unmarked numbers belong to inactive results. The source made the active and inactive calls. Rule as the data show it: active = inhibition above about 80%; inactive = the rest.

assay: growth inhibition of CRL1545 osteosarcoma cells, cell-based, cisplatin and BGB IC20 combos (AID 1671464); conditions: at 0.5 µM, hits give high values;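 also: cells exposed to compound for 96 hours before readout; 0% = vehicle DMSO and 100% = high DMSO killing control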

Question: With `COc1ccccc1S(=O)(=O)Nc1ccc2c(c1)CN(C)C(=O)N2` as the compound, how does the inhibition read?
Answer: -26.6%

Question: For `Cc1cc(C#N)cc(C)c1Oc1nc(Nc2ccc(C#N)cc2)nc(N)c1Br`, which inhibition is on record?
Answer: 0.47%

Question: With `Nc1ncn(C2OC(CO)C(O)C2O)c(=O)n1` (stereo unspecified) as the compound, how does the inhibition read?
Answer: 0.69%

Question: For `Cc1cc(C)c(Nc2ccnc(Nc3ccc(C#N)cc3)n2)c(C)c1`, which inhibition is on record?
Answer: 11.1%

Question: With `COc1ccc(CC(N)C(=O)NC2C(CO)OC(n3cnc4c(N(C)C)ncnc43)C2O)cc1` (stereo unspecified) as the compound, how does the inhibition read?
Answer: 86.2% (active) and 95.7% (active)

Question: For `O=c1ccn(C2OC(CO)C(O)C2O)c(=O)[nH]1` (stereo unspecified), which inhibition is on record?
Answer: 11.7% and -2.83%

Question: For `CC=C1NC(=O)C2CSSCCC=CC(CC(=O)NC(C(C)C)C(=O)N2)OC(=O)C(C(C)C)NC1=O` (stereo unspecified), which inhibition is on record?
Answer: 96% (active) and 96.3% (active)

Question: For `CN(C)CC(=O)Nc1ccc2[nH]c(=O)c3ccccc3c2c1`, which inhibition is on record?
Answer: -19.1% and 4.9% and -4.49%

Question: With `CC1OC(n2cc(F)c(=O)[nH]c2=O)C(O)C1O` (stereo unspecified) as the compound, how does the inhibition read?
Answer: -45.1%

Question: Which inhibition does the source give for `Nc1ccn(C2OC(CO)C(O)C2(F)F)c(=O)n1` (stereo unspecified) here?
Answer: 65.3% and 70.4% and 61.5%

Question: With `Cc1cn(C2CC(N=[N+]=[N-])C(CO)O2)c(=O)[nH]c1=O` (stereo unspecified) as the compound, how does the inhibition read?
Answer: -61.3% and 13.1%

Question: With `CC(C=CC(=O)NO)=CC(C)C(=O)c1ccc(N(C)C)cc1` (stereo unspecified) as the compound, how does the inhibition read?
Answer: 88.1% (active)

Question: With `NC(=S)NN=Cc1ncccc1N` as the compound, how does the inhibition read?
Answer: 10.3%

Question: With `CC(C)(C#N)c1ccc(N2C(=O)OCc3cnc4ccc(-c5cnc6ccccc6c5)cc4c32)cc1` as the compound, how does the inhibition read?
Answer: 0.16%

Question: For `CC1CN(c2c(F)c(N)c3c(=O)c(C(=O)O)cn(C4CC4)c3c2F)CC(C)N1` (stereo unspecified), which inhibition is on record?
Answer: -2.34%

Question: For `CCCCN(Cc1ccc(C(=O)NO)cc1)C(=O)Nc1ccccc1`, which inhibition is on record?
Answer: -6.16% and 6.99%

Question: With `O=c1[nH]cnc2c1ncn2C1OC(CO)C(O)C1O` (stereo unspecified) as the compound, how does the inhibition read?
Answer: -5.83% and -5.48%

Question: Which inhibition does the source give for `Cc1cc(C=CC#N)cc(C)c1Nc1ccnc(Nc2ccc(C#N)cc2)n1` here?
Answer: -12.8%

Question: For `CC(Oc1cc(-c2cnn(C3CCNCC3)c2)cnc1N)c1c(Cl)ccc(F)c1Cl` (stereo unspecified), which inhibition is on record?
Answer: -10%

Question: For `O=C(O)c1cc2cccc([N+](=O)[O-])c2[nH]1`, which inhibition is on record?
Answer: -22.4%

Question: For `O=c1[nH]c(=O)n(C2CC(O)C(CO)O2)cc1I` (stereo unspecified), which inhibition is on record?
Answer: -56.2%
